The record followed here is PubChem BioAssay AID1347131 (National Center for Advancing Translational Sciences (NCATS), 2019).

Screen size: about 410,000 compounds; about 2,000 (0.49%) were called active. About 8% were inconclusive and are not listed. The list comes from a sample in which actives are over-represented; it also holds similar structures and randomly drawn compounds. Unmarked numbers belong to inactive results. Calls come from the whole dose curve; tested in HEK293 reporter line.
Potency is the fitted concentration of half-maximal effect.

The nature of the assay: qHTS Assay for Foot and Mouth Disease Virus Antivirals: Primary Screen against the MLPCN compound library. Note: nearly all actives have a fitted effect of over 55% in size. The note with it: FMDV antiviral cell-based qHTS; series mostly up to 57.9 µM; activity, negative = inhibition: at the top concentration.
With `Cc1cc(C(=O)CSc2nc3ccccc3[nH]2)c(C)n1Cc1ccco1`, the Potency was 11.2 µM (active). For `CCN(CC)CCN(C(=O)c1ccc2c(c1)CCCC2)c1nc2ccc(C)cc2s1`, the “activity, negative = inhibition” value was -7.69%.

With `COc1ccc(CNC(=O)Cn2c(=O)nc(-c3ccccc3)c3ccccc32)cc1OC`, the Potency was 20 µM (active).

With `COC(CNC(=O)C1CCN(S(=O)(=O)c2cccc3nsnc23)CC1)OC`, the “activity, negative = inhibition” value was -30.4%. The same measure, in the same setting: with `CCCOc1ccccc1C(=O)N(Cc1cccc(Br)c1)C1CCS(=O)(=O)C1` (centres undefined) the figure was -49.6%; with `Cc1cc(Br)cc(C)c1OCC(=O)NNC(=O)c1cccs1`, -38.5%. With `CC1(Cc2ccc(C(F)(F)F)o2)C(=O)Nc2cc(-c3ccc(F)cc3F)ccc21` (centres undefined), the “activity, negative = inhibition” value is -34.1%. Same read-out and setting: with `CCn1c2ccccc2c2cc(NC(=O)COc3ccc(C)c(C)c3)ccc21` the figure was -31.2%; with `CC(Sc1nc(C(F)(F)F)nc2ccccc12)C(=O)NC1CCCC1` (centres undefined), -27.5%. For `NC(=O)c1ccc(N2CCN(c3ccc(O)cc3)CC2)c([N+](=O)[O-])c1`, the “activity, negative = inhibition” value was -35.5%. `COc1ccc(C)cc1S(=O)(=O)Nc1ccccc1`: the “activity, negative = inhibition” value is 103%. On to `CCCCCc1nnc(NC(=O)c2cccc(S(=O)(=O)N3CCOCC3)c2)s1`, for which the “activity, negative = inhibition” value was -35.2%. Take `O=C(NCCC1=CCCCC1)c1ccc(F)cc1`: the Potency is 14.1 µM (active). Turning to `Cc1nn(C(C)C)c(C)c1CN1CCCC(C(=O)c2cccc(OC(C)C)c2)C1` (centres undefined), the “activity, negative = inhibition” value was -35.4%. For the compound `CCc1ccc2oc(-c3cc(N=Cc4cccc(OC)c4O)ccc3O)nc2c1`, the Potency is 20 µM (active).

For `Cc1cc(NC(=O)c2ccc(S(=O)(=O)N3CCc4ccccc43)cc2)no1`, the “activity, negative = inhibition” value was -32.7%. Same read-out and setting: with `COc1ccc(Br)cc1CNC(=O)CCc1nc(-c2ccc(C)cc2)no1` the figure was -32.7%. For the compound `CC(C)Oc1ccc(C(=O)Nc2nc3c(s2)CC(C(C)(C)C)CC3)cc1` (centres undefined), the “activity, negative = inhibition” value is -30.1%. `O=C(Nc1nc2ccccc2[nH]1)c1ccc(Cl)cc1`: the Potency was 12.6 µM (active). As for `CCOc1ncccc1C(=O)Nc1cc(S(=O)(=O)N(CC)CC)ccc1N1CCOCC1`, the “activity, negative = inhibition” value was -14.1%. The same measure, in the same setting: to `CCSc1ncc(Cl)c(C(=O)N(Cc2ccccc2Cl)C2CCS(=O)(=O)C2)n1` (centres undefined) belongs -33.9%; to `COc1cc(/C=C(\C#N)c2ccccn2)ccc1OCC(=O)Nc1cccc(C(F)(F)F)c1`, -29%. The same measure, in the same setting: with `COc1ccccc1C(=O)Nc1ccc(C(=O)c2ccccc2)cc1` the figure was -36.3%; with `Cc1ccc(/C=C2/C(=N)N3N=C(CC(=O)N4CCCC4)SC3=NC2=O)o1`, -19.8%. Take `COc1cccc(/C=N/NC(=O)c2cc3c(OC)cccc3[nH]2)c1OC`: the “activity, negative = inhibition” value was -38.6%. Regarding `Cc1nn(-c2cccc(Cl)c2)c2c1C(c1ccncc1)C(C#N)=C(N)O2` (centres undefined), the “activity, negative = inhibition” value was -32.2%. For `CC(=O)c1ccc(NC(=O)c2cc(S(=O)(=O)N3CCOCC3)ccc2C)cc1`, the “activity, negative = inhibition” value was -36.2%. The same measure, in the same setting: to `CN(C)c1ccc(/C=C/c2ccc3ccccc3n2)cc1` belongs -100%; to `CC(NC(=O)C1CCN(CCOc2ccc(Cl)cc2)CC1)c1cccc2ccccc12` (centres undefined), -31.2%. As for `CCOc1cccc(C(=O)Nc2nnc(-c3ccco3)s2)c1`, the Potency was 11.2 µM (active). With `CC(C)c1cc(Br)ccc1OCCCN1C(=O)NC(C)(C)C1=O`, the Potency is 28.2 µM (active). As to `CC(C)c1ccc(/C=N/Nc2ccc(C(=O)O)cc2)cc1`, the “activity, negative = inhibition” value is -98.8%. On the same count and under the same terms, to `CC(C)c1cccc(C(C)C)c1NC(=O)CNCC(O)c1ccccc1` (centres undefined) belongs -30.4%; to `O=C(CSc1nc(=O)n(CCN2CCOCC2)c2c1CCC2)Nc1ccc(OC(F)(F)F)cc1`, -40.8%. Consider `CCOc1ccc2nc(NC(=O)c3ccccn3)sc2c1`, for which the Potency is 12.6 µM (active). `O=C1NC(=O)N(CCc2ccc(F)cc2)C(=O)/C1=C/C=C/c1ccccc1`: the Potency was 10 µM (active).

For the compound `O=C(NC(c1ccccc1)c1ccccc1)c1ccc(S(=O)(=O)C(F)F)cc1`, the “activity, negative = inhibition” value is -31.9%. For the compound `COc1ccc(C(O)(CC(C)C)C(CN2CCOCC2)c2ccccc2)cc1` (centres undefined), the “activity, negative = inhibition” value was -37.2%. Still for that read-out and setting: to `O=C(OC1C2CCC1C1CN(CCc3ccccc3)CC12)c1ccccc1` (centres undefined) belongs -32%. `COc1ccc(/C=N/Nc2cc(C)nc3ccccc23)cc1`: the “activity, negative = inhibition” value was -31%. Still for that read-out and setting: with `Cc1cc(OCCOc2cccc3cccnc23)cc(C)c1Cl` the figure was -34.1%. `COc1ccc(CC(=O)N(Cc2ccccc2)c2ccc(C)cc2)cc1OC`: the “activity, negative = inhibition” value is -32.2%. For the compound `Cc1cc(C)cc(NC(=O)c2ccc(N3C(=O)C4CCCCC4C3=O)cc2)c1` (centres undefined), the “activity, negative = inhibition” value was -35.2%. With `Cc1ccccc1-n1c(SCc2c(C)noc2C)nnc1-c1c[nH]c2ccccc12`, the “activity, negative = inhibition” value is -30.2%. Same read-out and setting: to `Cc1ccc(C)c(N2CCN(S(=O)(=O)c3cc4c(cc3Cl)NC(=O)CO4)CC2)c1` belongs -31.6%.

Turning to `CC1C/C(=N/Nc2ccc([N+](=O)[O-])cc2[N+](=O)[O-])CC(C)(C)C1` (centres undefined), the “activity, negative = inhibition” value is -33%. Take `COc1ccc2[nH]cc(CCNc3ccnc(-c4cccnc4)n3)c2c1`: the “activity, negative = inhibition” value is -32.1%. `COc1cccc(CNC(=O)c2cccc(S(=O)(=O)N3CCN(c4ccc(F)cc4)CC3)c2)c1`: the “activity, negative = inhibition” value is -41.7%. Regarding `CC(C)Oc1ccc(C(=O)NCC(=O)N2CCN(S(=O)(=O)/C=C/c3ccccc3)CC2)cc1`, the “activity, negative = inhibition” value was -35.9%.

Regarding `Cc1ccccc1C(c1c(C)n(C)n(-c2ccccc2)c1=O)c1c(C)n(C)n(-c2ccccc2)c1=O`, the “activity, negative = inhibition” value is -19%. As to `CCn1c(N2CCC(C)CC2)nc2c1c(=O)n(C)c(=O)n2C`, the “activity, negative = inhibition” value was -41.6%. In the case of `CN(c1ccccc1)S(=O)(=O)c1cccc(C(=O)Nc2cccc(C(=O)NC3CC3)c2)c1`, the “activity, negative = inhibition” value is -47.3%.

As to `COc1ccc(NC(=O)c2c(NC(=O)c3ccc(Br)cc3)sc3c2CCCC3)cc1`, the “activity, negative = inhibition” value was -31.2%.

Turning to `CCNc1nc2c(c(=O)n(Cc3ccccc3)c(=O)n2C)n1Cc1ccccc1`, the “activity, negative = inhibition” value was -32.7%. Regarding `Cc1nn2c(=O)cc(COC(=O)c3ccc(C(C)(C)C)cc3)nc2s1`, the “activity, negative = inhibition” value is -6.5%. Same read-out and setting: to `COc1cc(NC(=O)N2CCC3(CC2)Nc2ccccc2-n2cccc23)cc(OC)c1OC` belongs -30.8%; to `CNc1nc(-c2ccc3c(c2)CCN3S(=O)(=O)c2ccccc2)c(C)s1`, -30.4%.

Consider `CN(C)c1ccc(N/C=C/C(=O)c2ccco2)cc1`, for which the Potency is 8.91 µM (active). Turning to `Cc1cc2nc(N3C(=O)CNC3=S)sc2cc1C`, the Potency was 20 µM (active). Consider `CCOC(=O)/C(O)=C(\C#N)c1nc2ccccc2[nH]1`, for which the “activity, negative = inhibition” value is -41.1%. `COc1ccc(S(=O)(=O)Nc2nc3ccccc3s2)cc1`: the “activity, negative = inhibition” value was 118%. For the compound `Cc1cccnc1Nc1nc(-c2ccccn2)cs1`, the Potency is 11.2 µM (active). As for `COc1cc(OC)cc(C(=O)N[C@H](C(=O)Nc2nc3ccccc3[nH]2)C(C)C)c1`, the “activity, negative = inhibition” value is -32.3%. For the compound `CN(c1ccccc1)S(=O)(=O)c1ccc(C(=O)NCCc2ccc(F)cc2)cc1`, the “activity, negative = inhibition” value was -32.5%.

For `Cc1cc(-c2nc3ccccc3s2)ccc1N`, the Potency was 7.94 µM (active). With `COc1ccc(/C=N/Nc2ccc(C(=O)O)cc2)cc1Br`, the “activity, negative = inhibition” value was -84.1%.

Consider `O=C1C(C=Nc2ccccc2)=C(O)c2ccccc21`, for which the Potency is 10 µM (active). `Cc1ccc2[nH]c(CSc3nnc(NC(=O)c4ccccc4F)s3)cc(=O)c2c1`: the “activity, negative = inhibition” value is -16.8%. As for `COc1ccc2oc(C(=O)Nc3nc4ccc(S(C)(=O)=O)cc4s3)c(C)c2c1`, the “activity, negative = inhibition” value is -31.4%.

Turning to `COc1cccc(C(=O)Nc2cccc(OCc3cc(=O)n4cccc(C)c4n3)c2)c1`, the “activity, negative = inhibition” value is -33.9%. With `Nc1cc(-c2ccc(Br)cc2)nn1S(=O)(=O)c1ccccc1`, the “activity, negative = inhibition” value is -33%. The same measure, in the same setting: to `O=S(=O)(c1ccc(Cl)cc1)c1nnn2c1nc(NC1CCCCC1)c1sccc12` belongs -30.8%; to `CN1CCN(NC(=O)Nc2cc(Cl)cc(Cl)c2)CC1`, -36.1%; to `O=C(O)C1C2C=CC(C2)C1C(=O)Nc1ccc2c(c1)OCCO2` (centres undefined), -31.9%.
